The results in this text go back to PubChem BioAssay.

The test system of test [1] is Wnt5a (protein binding on small-molecule microarray). Description: small molecules binding Wnt5a protein – biophysical, small-molecule microarray, 635/667 nm fluorescence, primary screen (AID 1142).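 Note: fluorescence read at 667 nm with signal to noise per printed feature.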 The settings on record: 635 nm fluorescence, higher = more signal.
The nature of test [2]: ATP-based viability of Huh7 replicon cells – cell-based, CellTiter-Glo luminescence, basal, 48 h, cytotoxicity control for HCV replication inhibitor project, primary screen (AID 1143).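 Note: Huh7 hepatoma cells carrying a hepatitis C replication reporter with no stimulus; test concentration not given here.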 The following applies: higher = more signal, called active from +8 up or from −8 down. (Replicon systems follow genome replication, usually without infectious particles.)
Test [3] in a line: Pseudomonas biofilm growth suppression – PAO1 strain, BacTiter-Glo luminescence, LB-PBS, primary screen (AID 1144). The following applies: P. aeruginosa PAO1 biofilm, 12 h, higher = more signal.
The nature of test [4]: basal CRE-LacZ reporter activity in PC12 – cell-based, unstimulated, primary screen (AID 1145). The settings on record: no forskolin, luminescence, 4.5 h, higher = more signal, called active from +8 up or from −8 down.
The nature of test [5]: forskolin-driven CRE-LacZ activity in PC12 – cell-based, CRE-LacZ reporter, forskolin-stimulated, primary screen (AID 1146).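 Note: PC12 cells with 6xCRE LacZ reporter stimulated by forskolin 10 µM; beta-galactosidase reporter signal reflecting CREB driven transcription.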 The settings on record: luminescence, 4.5 h, higher = more signal, called active from +8 up or from −8 down.
The target of test [6] is Streptavidin (Streptomyces avidinii) (UniProt P22629). Put plainly: compounds binding control protein streptavidin – biophysical, small-molecule microarray, 635/667 nm fluorescence, artefact control for SMM compound annotation, primary screen (AID 1147).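 Note: signal reflects streptavidin binding to arrayed compounds as a control protein.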 The following applies: higher = more signal.
Sequence of Streptavidin (Streptomyces avidinii) (P22629 whole entry, looked up): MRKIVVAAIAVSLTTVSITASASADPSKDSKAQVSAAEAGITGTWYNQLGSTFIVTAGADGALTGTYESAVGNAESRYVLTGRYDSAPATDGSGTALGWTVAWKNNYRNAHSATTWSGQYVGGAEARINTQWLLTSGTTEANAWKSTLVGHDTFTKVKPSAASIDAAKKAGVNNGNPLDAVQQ
Test [7] in a line: probe aInhba binding on compound microarray – biochemical, small-molecule microarray, 635/667 nm fluorescence, primary screen (AID 1148).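 Note: score merges 667nm spot fluorescence with signal-to-noise for antibody binding to printed compounds.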 The following applies: higher = more signal.
Test [8] deals with Torsin-1A (Homo sapiens) (UniProt O14656). Description: TOR1A wild-type binding on microarray – cell lysate, small-molecule microarray, lysate, 635/667 nm, primary screen (AID 1149). The following applies: COS7 hTOR1A-WT lysate, 635 nm fluorescence, higher = more signal.
Sequence of Torsin-1A (Homo sapiens) (O14656 whole entry, looked up): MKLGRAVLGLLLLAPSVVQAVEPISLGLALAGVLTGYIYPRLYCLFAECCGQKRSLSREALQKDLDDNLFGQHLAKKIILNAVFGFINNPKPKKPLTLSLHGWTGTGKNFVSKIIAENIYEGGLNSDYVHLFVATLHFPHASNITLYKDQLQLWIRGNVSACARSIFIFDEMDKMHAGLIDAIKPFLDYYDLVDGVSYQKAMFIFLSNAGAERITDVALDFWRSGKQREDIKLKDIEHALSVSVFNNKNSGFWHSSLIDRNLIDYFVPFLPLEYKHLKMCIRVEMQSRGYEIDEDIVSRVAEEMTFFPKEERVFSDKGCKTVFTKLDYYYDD
Test [9] shares this target. Description: torsin A mutant lysate binding on microarrays – cell lysate, small-molecule microarray, COS7 lysate, 635/667 nm fluorescence, primary screen (AID 1150).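 Note: score pools 667 nm emission and signal to noise measuring lysate protein binding.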 The following applies: COS7 hTOR1A mutant lysate, 635 nm fluorescence, higher = more signal.
Test [10] deals with Sonic hedgehog protein (Shh). Description: Sonic hedgehog microarray binding compounds – biochemical, small-molecule microarray, 635/667 nm fluorescence, primary screen (AID 1151).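 Note: Shh protein binding to compounds spotted on small-molecule microarray slides; score combines spot fluorescence intensity with signal-to-noise across triplicate slides.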 The settings on record: 635 nm fluorescence, higher = more signal.
Test [11] in a line: optical density shifts of acrAB sulA E. coli – strain DRC41, OD650, 48 h, E. coli filamentation inducer project, primary screen (AID 1152).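 Note: E. coli MC1000 strain DRC41 lacking acrAB efflux pump and sulA.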 The following applies: higher = more signal, called active from +8 up or from −8 down.
A short description of test [12]: probe aLefty1 binding on compound microarray – biochemical, small-molecule microarray, 635/667 nm fluorescence, primary screen (AID 1153).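 Note: score merges spot fluorescence with signal-to-noise ratio from the scanned slide images.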 The settings on record: higher = more signal.
Test [13] in a line: plasmodial surface anion channel blockers, osmotic lysis – cell-based, P. falciparum Indochina, OD700, 1 h, primary screen (AID 1154). The following applies: P. falciparum Indochina infected RBC osmotic lysis, higher = more signal, called active from +8 up or from −8 down.
Test [14] can be described thus: plasmodial surface anion channel blockers, osmotic lysis – cell-based, P. falciparum Indochina, OD700, 2 h, primary screen (AID 1155).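 Note: lysis reports solute entry through the parasite surface anion channel PSAC.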 The following applies: P. falciparum Indochina infected erythrocytes, higher = more signal, called active from +8 up or from −8 down.
A short description of test [15]: changes in parasitized red cell lysis, either direction – P. falciparum Indochina, OD700, 3 h, PSAC antagonist project, primary screen (AID 1156). The settings on record: P. falciparum-infected erythrocytes, osmotic lysis, higher = more signal, called active from +8 up or from −8 down.
A short description of test [16]: plasmodial surface anion channel blockers, osmotic lysis – cell-based, P. falciparum Indochina, OD700, 18 h, primary screen (AID 1157). The following applies: P. falciparum Indochina infected erythrocytes, osmotic lysis OD700, 18 h; higher = more signal, called active from +8 up or from −8 down.
The nature of test [17]: S6 kinase pathway phospho-S6 level changes – cell-based, A549, cytoblot, luminescence, serum-stimulated, primary screen (AID 1158).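 Note: serum-stimulated A549 lung adenocarcinoma cells; signal is phosphorylated S6 detected by cytoblot immunostaining with HRP secondary.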 The settings on record: 5 h, higher = more signal.
Test [18] addresses NADPH oxidase 2 (Homo sapiens) (UniProt P04839). Put plainly: compounds shifting NOX2 Amplex Red fluorescence – cell-based, HEK293-NOX2, PMA-stimulated, NOX inhibitor project, primary screen (AID 1159). Note: test concentration not given here. The settings on record: 45 min, higher = more signal, called active from +8 up or from −8 down.
For test [19], the target named is NADPH oxidase 4 (Homo sapiens) (UniProt Q9NPH5). Description: compounds shifting NOX4 Amplex Red fluorescence – cell-based, HEK293-NOX4, tetracycline-induced, NOX inhibitor project, primary screen (AID 1160). The settings on record: HEK293-NOX4, Amplex Red H2O2 fluorescence, 45 min; higher = more signal, called active from +8 up or from −8 down.
Sequence of NADPH oxidase 4 (Homo sapiens) (Q9NPH5 whole entry, looked up): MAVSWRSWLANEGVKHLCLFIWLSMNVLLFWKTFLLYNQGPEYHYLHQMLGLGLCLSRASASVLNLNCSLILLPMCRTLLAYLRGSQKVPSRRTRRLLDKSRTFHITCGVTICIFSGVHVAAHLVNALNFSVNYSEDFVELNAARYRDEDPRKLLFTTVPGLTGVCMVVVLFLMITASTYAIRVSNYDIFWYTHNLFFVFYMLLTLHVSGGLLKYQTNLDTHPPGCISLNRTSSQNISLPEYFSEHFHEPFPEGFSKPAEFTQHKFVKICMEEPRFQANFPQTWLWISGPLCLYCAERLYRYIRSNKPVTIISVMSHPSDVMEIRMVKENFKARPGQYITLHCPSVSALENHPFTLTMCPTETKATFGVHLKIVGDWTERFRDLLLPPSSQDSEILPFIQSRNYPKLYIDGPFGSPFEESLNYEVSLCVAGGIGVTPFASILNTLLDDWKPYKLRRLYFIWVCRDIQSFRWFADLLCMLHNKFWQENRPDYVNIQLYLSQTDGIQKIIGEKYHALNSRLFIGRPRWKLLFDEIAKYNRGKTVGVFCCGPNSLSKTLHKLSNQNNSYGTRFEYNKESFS
The target in test [20] is NADPH oxidase 5 (Homo sapiens) (UniProt Q96PH1). Put plainly: compounds shifting NOX5 Amplex Red fluorescence – cell-based, HEK293-NOX5, NOX inhibitor project, primary screen (AID 1161). The settings on record: HEK293-NOX5, ionomycin, 45 min, higher = more signal.
Sequence of NADPH oxidase 5 (Homo sapiens) (Q96PH1 whole entry, looked up): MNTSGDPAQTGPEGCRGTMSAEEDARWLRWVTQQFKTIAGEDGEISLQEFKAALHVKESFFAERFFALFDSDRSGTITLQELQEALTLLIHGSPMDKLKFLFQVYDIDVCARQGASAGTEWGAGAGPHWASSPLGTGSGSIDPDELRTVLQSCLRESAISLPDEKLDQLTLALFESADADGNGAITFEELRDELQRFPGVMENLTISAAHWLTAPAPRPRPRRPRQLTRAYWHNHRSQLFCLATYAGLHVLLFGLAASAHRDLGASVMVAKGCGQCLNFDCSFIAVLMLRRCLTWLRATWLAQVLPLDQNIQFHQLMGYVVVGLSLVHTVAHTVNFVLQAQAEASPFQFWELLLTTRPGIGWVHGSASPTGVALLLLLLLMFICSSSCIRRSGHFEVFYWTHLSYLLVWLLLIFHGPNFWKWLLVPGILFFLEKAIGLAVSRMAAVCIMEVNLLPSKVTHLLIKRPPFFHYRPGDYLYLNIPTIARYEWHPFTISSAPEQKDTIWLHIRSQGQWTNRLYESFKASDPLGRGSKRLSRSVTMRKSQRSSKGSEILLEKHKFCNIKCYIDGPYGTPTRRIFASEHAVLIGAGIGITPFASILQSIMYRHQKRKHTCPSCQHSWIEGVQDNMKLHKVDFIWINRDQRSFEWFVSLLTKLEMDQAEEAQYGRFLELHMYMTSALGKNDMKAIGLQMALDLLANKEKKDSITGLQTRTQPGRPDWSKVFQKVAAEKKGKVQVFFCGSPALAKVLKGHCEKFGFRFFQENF

Molecules are shown by their SMILES. Activity calls are given as the source filed them. Unless noted, the rule behind the calls is not given here.

Sequence of NADPH oxidase 2 (Homo sapiens) (P04839 whole entry, looked up): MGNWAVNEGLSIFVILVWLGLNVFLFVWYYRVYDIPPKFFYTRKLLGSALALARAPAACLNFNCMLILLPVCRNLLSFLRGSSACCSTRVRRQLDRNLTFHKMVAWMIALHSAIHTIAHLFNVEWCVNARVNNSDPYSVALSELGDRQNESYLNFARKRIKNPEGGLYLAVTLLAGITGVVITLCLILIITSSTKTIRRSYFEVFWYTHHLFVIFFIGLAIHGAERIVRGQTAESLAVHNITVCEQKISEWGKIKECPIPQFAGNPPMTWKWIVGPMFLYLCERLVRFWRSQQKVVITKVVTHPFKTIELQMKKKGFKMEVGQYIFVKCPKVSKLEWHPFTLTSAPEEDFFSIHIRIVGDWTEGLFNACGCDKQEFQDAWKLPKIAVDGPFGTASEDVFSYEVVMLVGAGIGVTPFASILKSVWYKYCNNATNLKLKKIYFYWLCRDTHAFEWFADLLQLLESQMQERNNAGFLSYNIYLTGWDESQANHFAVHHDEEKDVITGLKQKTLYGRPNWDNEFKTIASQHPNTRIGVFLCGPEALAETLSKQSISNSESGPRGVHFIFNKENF

For the molecule `COC(=O)C(CC#Cc1ccc2c(c1)[C@]1(C(=O)N2)[C@H](C(N)=O)[C@H]2C(=O)O[C@H](c3ccccc3)[C@H](c3ccccc3)N2[C@@H]1c1ccccc1OCCO)C(=O)OC`, the composite z-score in [1] was 0.151; in test [6], -0.0001; in test [7], -0.152; in test [8] it was 0.544; in test [9], 1.48; in [10], 1.07. For the same molecule, the composite z-score in test [12] came to 0.0622. The z-score in test [2] was -6.25 (inactive); in test [3] it was -0.451 (inactive); in test [4], 0.362 (inactive); in test [5] it was -0.955 (inactive); in [11], 0.879 (inactive); in [13], 14.2 (active). Besides, the z-score in test [14] was 3.83 (inactive); in test [15] it was 1.02 (inactive); in [16] it was 1.47 (inactive); in test [17], -0.127; in test [18], 1.9 (inactive); in [19] it was 0.723 (inactive). Moreover, the z-score in test [20] turned out to be 0.904.

On to `O=C(NCCN1CCOCC1)[C@@H]1c2ccccc2C(=O)N(CC23CC4CC(CC(C4)C2)C3)[C@H]1c1ccc(CO)cc1`, for which the composite z-score worked out at 0.617 in test [1]; 1.12 in test [6]; 0.0542 in [7]; 0.51 in [8]; 1.47 in [9]; 0.506 in test [10]. The same molecule gave a composite z-score in test [12] of 0.409. The z-score was -2.69 (inactive) in [2]; -0.634 (inactive) in test [3]; 0.441 (inactive) in test [4]; -0.0639 (inactive) in [5]; 0.0865 (inactive) in test [11]; 2.89 (inactive) in test [13]. Also, the z-score was 1.09 (inactive) in [14]; 1.29 (inactive) in test [15]; 0.744 (inactive) in test [16]; -0.407 in [17]; -0.0458 (inactive) in test [18]; -1.7 (inactive) in [19]. In addition, in test [20], the z-score was -1.61.

For the molecule `Cc1ccc(S(=O)(=O)N2[C@@H](c3ccccc3)C(C(=O)O)=C[C@H]2C(C)(C)C)cc1`, the composite z-score in test [1] was found to be 0.211; in test [6], 1.52; in test [7], 0.209; in test [8], 0.391; in test [9], 0.985; in [10] it was 0.719. This molecule displayed a composite z-score in test [12] of -0.0318. Also, the z-score in test [2] is -1.23 (inactive); in [3], 0.137 (inactive); in test [4], 0.238 (inactive); in test [5], 0.926 (inactive); in test [11], -0.576 (inactive); in test [13] it was 0.386 (inactive). In addition, the z-score in [14] was 0.0156 (inactive); in test [15], 0.136 (inactive); in test [16], 0.61 (inactive); in [17], -0.222; in [18], 0.384 (inactive); in test [19], -0.539 (inactive). In addition, the z-score in test [20] was -0.36.

With `COc1ccc(NN2C(C(O)c3ccccc3)C=CC3C(=O)N(C4CCCCC4)C(=O)C32)cc1` (stereo not given), the composite z-score in [1] was determined as 0.272; in [6], 0.929; in test [7], 0.19; in test [8], 0.473; in test [9], 0.37; in [10], 0.871. Further, the composite z-score in [12] is 0.0479. The z-score in test [2] was -2.44 (inactive); in test [3], -1.71 (inactive); in test [4] it was 0.127 (inactive); in test [5], 1.65 (inactive); in test [11] it was -0.775 (inactive); in test [13], 11.8 (active). The z-score in [14] was 2.25 (inactive); in test [15] it was 1.31 (inactive); in test [16], 1.22 (inactive); in test [17], -0.388; in test [18] it was -2.76 (inactive); in test [19], -2.65 (inactive). The z-score in test [20] was -2.39.
